Test results as given in PubChem BioAssay AID504815 (NMMLSC, 2011).
Measured potencies and affinities stand elsewhere.

These compounds were tested against Beta-adrenergic receptor kinase 1 (Homo sapiens) (UniProt P25098) (assay: Second cherry pick dose-response of GRK2-aptamer binding blockers, biochemical bead flow cytometry (AID 504815)). Conditions: biotinylated GRK2 beads, FAM-aptamer displacement; series mostly up to 33 µM; aptamer binding inhibition: at the top concentration;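 active means compounds with a tight curve fit, inhibition span over 25% and half-maximal concentration below 10 µM; inactive means the rest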.
Sequence of Beta-adrenergic receptor kinase 1 (Homo sapiens) (P25098 whole entry, looked up): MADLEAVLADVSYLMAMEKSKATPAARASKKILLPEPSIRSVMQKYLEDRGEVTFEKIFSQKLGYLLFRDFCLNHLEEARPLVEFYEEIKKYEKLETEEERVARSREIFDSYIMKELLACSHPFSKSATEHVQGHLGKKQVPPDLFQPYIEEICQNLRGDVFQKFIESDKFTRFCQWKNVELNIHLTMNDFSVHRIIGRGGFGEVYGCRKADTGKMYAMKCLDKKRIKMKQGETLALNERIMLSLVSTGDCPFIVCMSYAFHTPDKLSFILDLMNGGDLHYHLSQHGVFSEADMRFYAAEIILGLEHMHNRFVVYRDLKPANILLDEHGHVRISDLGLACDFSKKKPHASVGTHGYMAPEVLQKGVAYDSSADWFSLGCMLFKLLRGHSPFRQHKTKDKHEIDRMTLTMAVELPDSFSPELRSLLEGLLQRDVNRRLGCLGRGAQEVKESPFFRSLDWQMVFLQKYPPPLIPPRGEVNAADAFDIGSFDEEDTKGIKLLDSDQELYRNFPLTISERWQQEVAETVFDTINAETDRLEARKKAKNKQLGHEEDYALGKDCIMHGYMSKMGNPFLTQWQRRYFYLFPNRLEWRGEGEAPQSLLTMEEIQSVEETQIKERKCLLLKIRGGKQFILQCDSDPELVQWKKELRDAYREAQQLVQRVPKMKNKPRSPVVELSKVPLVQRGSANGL

Aptamer binding inhibition, inactive:
Cc1ccccc1NC(=O)CCS(=O)(=O)c1ccc(Br)cc1 41.5%
O=C(CCS(=O)(=O)c1ccc(Br)cc1)NCCc1ccc(Cl)cc1 56.4%
COC(=O)c1ccc(NC(=O)CCS(=O)(=O)c2ccc(Br)cc2)cc1 72.6%
CCOc1ccc(NC(=O)CCS(=O)(=O)c2ccc(Br)cc2)cc1 67.8%
CCc1ccccc1NC(=O)CCS(=O)(=O)c1ccc(OC)cc1 51.4%
O=C(CCS(=O)(=O)c1ccc(Br)cc1)NC1CCCC1 60%
COc1ccc(-c2csc3nc(-c4ccc(C)cc4)oc(=O)c23)cc1OC 76.8%
O=C(CCS(=O)(=O)c1ccc(Br)cc1)NCc1ccc(F)cc1 79.2%
O=C(CCS(=O)(=O)c1ccc(Br)cc1)NCc1cccs1 84.7%
CCc1ccccc1NC(=O)CCS(=O)(=O)c1ccc(Br)cc1 54.1%
O=C(CCS(=O)(=O)c1ccc(Br)cc1)Nc1cc(F)ccc1F 66.9%
CCN(CC)c1ccc(NC(=O)CCS(=O)(=O)c2ccc(Br)cc2)c(C)c1 58.8%
O=C(CCS(=O)(=O)c1ccc(Br)cc1)Nc1ccc(Br)cc1F 69.3%
CCOc1ccccc1NC(=O)CCS(=O)(=O)c1ccc(Br)cc1 93.7%
C#CCSc1nc2sc3c(c2c(=O)n1C)CCC3 83.5%
O=C(CCS(=O)(=O)c1ccc(Br)cc1)NCc1ccco1 66.6%
COc1ccc(CNC(=O)CCS(=O)(=O)c2ccc(Br)cc2)cc1 70.9%
COc1ccc([N+](=O)[O-])cc1NC(=O)CCS(=O)(=O)c1ccc(Br)cc1 47.6%
COc1ccc(Cl)cc1NC(=O)CCS(=O)(=O)c1ccc(Br)cc1 92.7%
O=C(CCS(=O)(=O)c1ccc(Br)cc1)NCCc1ccccc1 66.6%
